Assay results reported in the supplement of paper PMC12350171.
Where a name gives a salt, the structure may show the parent alone. Values without a mark were called inactive.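 The calls were made as follows: active = normalised median growth AUC below 0.1 of DMSO control; inactive = AUC 0.1 or higher.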

These compounds were tested on P. vulgatus WT (assay: growth AUC normalised to DMSO control (median) (fraction of control); higher = less growth inhibition, active = hit call of the paper). Conditions: 20 µM.
How it was run: (§1)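 Each strain went through two overnight passages under anaerobic conditions before growth in mGAM in 96-well plates, starting at OD578 0.01, with each compound from the approved-drug library at 20 μM and 1% DMSO. Inside an anaerobic incubator, OD578 was recorded every hour for 24 h. Growth curves were cut off at entry into stationary phase, and the area under the curve was calculated by the trapezoidal rule and normalised to vehicle wells on the same plate. Reported values are medians of three biological replicates.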
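Also: active when median AUC fell below 0.1.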

Compound	growth AUC normalised to DMSO control
Cc1scc2c1N(C(=O)CN1CCN(C)CC1)c1ccccc1NC2=O [Telenzepine dihydrochloride]	0.983
CCCCN(CCCC)CCC(O)c1cc2c(Cl)cc(Cl)cc2c2cc(C(F)(F)F)ccc12 (stereo not given) [Halofantrine hydrochloride]	1.11
CCN1CCCC1CNC(=O)c1cc(S(=O)(=O)CC)c(N)cc1OC (stereo not given) [Amisulpride]	1.01
Clc1ccc(CCC(Cn2ccnc2)Sc2c(Cl)cccc2Cl)cc1 (stereo not given) [Butoconazole nitrate]	1
CCn1nc(C(=O)O)c(=O)c2cc3c(cc21)OCO3 [Cinoxacin]	1.01
CCC1(c2ccccc2)NC(=O)N(C)C1=O (stereo not given) [Mephenytoin]	1.03
CCCN(CCC)C(=O)C(CCC(=O)O)NC(=O)c1ccccc1 (stereo not given) [Proglumide]	1.06
O=C1NCC2(CCN(CCc3ccccc3)CC2)O1 [Fenspiride hydrochloride]	0.974
CC(c1cc2ccccc2s1)N(O)C(N)=O (stereo not given) [Zileuton]	0.985
c1ccc2c(c1)CCCC2C1=NCCN1 (stereo not given) [Tetrahydrozoline hydrochloride]	1

The compounds below were run on S. enterica typhimurium WT in the same assay as above. Conditions: 20 µM.
How it was run: as §1

Compound	growth AUC normalised to DMSO control
Cn1c(=O)c2c(ncn2CC(O)CO)n(C)c1=O (stereo not given) [Diprophylline]	0.991
CC(C)(C)NC[C@@H](O)COc1cccc2c1CCCC2=O [(+) Levobunolol hydrochloride]	0.993
C[C@]12CCC(=O)C=C1CC[C@@H]1[C@@H]2[C@@H](O)C[C@@]2(C)[C@H]1CC[C@]2(O)C(=O)CO [Hydrocortisone]	0.999
C#Cc1cccc(Nc2ncnc3cc(OCCOC)c(OCCOC)cc23)c1 [Erlotinib]	0.997
O=C1CCC(N2C(=O)c3ccccc3C2=O)C(=O)N1 (stereo not given) [Thalidomide]	1
CCOC(=O)C1=C(COCCN)NC(C)=C(C(=O)OC)C1c1ccccc1Cl (stereo not given) [Amlodipine]	1.02
COc1ccc(CN(CCN(C)C)c2ccccn2)cc1 [Pyrilamine maleate]	0.993
CN1CCCC(CC2c3ccccc3Sc3ccccc32)C1 (stereo not given) [Metixene hydrochloride]	1.01
CC(C)/N=c1\cc2n(-c3ccc(Cl)cc3)c3ccccc3nc-2cc1Nc1ccc(Cl)cc1 [Clofazimine]	0.972
NC(N)=Nc1nc(CSCC/C(N)=N/S(N)(=O)=O)cs1 [Famotidine]	1.01
O=C1c2ccccc2C(=O)C1c1ccccc1 [Phenindione]	0.998
CN1CCN2c3ccccc3Cc3ccccc3C2C1 (stereo not given) [Mianserine hydrochloride]	0.994
CCN1C(=O)NC(c2ccccc2)C1=O (stereo not given) [Ethotoin]	0.987
CC(=O)OCC(=O)[C@@]12OC3(CCCC3)O[C@@H]1C[C@H]1[C@@H]3CCC4=CC(=O)C=C[C@]4(C)[C@@]3(F)[C@@H](O)C[C@@]12C [Amcinonide]	1.01
CCc1cccc(CC)c1NC(=O)CN(CC(=O)O)CC(=O)O [Etifenin]	1
COc1ccc(C(Cl)=C(c2ccc(OC)cc2)c2ccc(OC)cc2)cc1 [Chlorotrianisene]	0.978
CC(=O)c1ccc2c(c1)N(CCCN(C)C)c1ccccc1S2 [Acetopromazine maleate salt]	1
CCN1CCCC(OC(=O)C(c2ccccc2)c2ccccc2)C1 (stereo not given) [Piperidolate hydrochloride]	0.998
CCCCOc1ccc(CC(=O)NO)cc1 [Bufexamac]	0.997
NC[C@@H]1O[C@H](O[C@H]2[C@@H](O)[C@H](O[C@@H]3[C@@H](O)[C@H](N)C[C@H](N)[C@H]3O[C@H]3O[C@H](CN)[C@@H](O)[C@H](O)[C@H]3N)O[C@@H]2CO)[C@H](N)[C@@H](O)[C@@H]1O [Neomycin sulfate]	0.999

Compound	growth AUC normalised to DMSO control
COc1cc(C(=O)OCCCN2CCCN(CCCOC(=O)c3cc(OC)c(OC)c(OC)c3)CC2)cc(OC)c1OC [Dilazep dihydrochloride]	1
NC1CCN(c2c(F)cc3c(=O)c(C(=O)O)cn(C4CC4)c3c2Cl)C1 (stereo not given) [Clinafloxacin]	0.00822 (active)
CC(=O)O[C@H]1C[C@@]2(C)[C@@H](C[C@@H](O)[C@H]3[C@@]4(C)CC[C@@H](O)[C@@H](C)[C@@H]4CC[C@@]32C)/C1=C(\CCC=C(C)C)C(=O)O [Fusidic acid sodium salt]	0.989
c1cnc(N2CCN(Cc3ccc4c(c3)OCO4)CC2)nc1 [Piribedil]	0.984
O=C(CCCCC(=O)Nc1c(I)cc(I)c(C(=O)O)c1I)Nc1c(I)cc(I)c(C(=O)O)c1I [Iodipamide]	0.999
COc1ccc2c(c1)C(=O)N(CCc1ccc(S(=O)(=O)NC(=O)NC3CCCCC3)cc1)C(=O)C2(C)C [Gliquidone]	1.01
CC1(C)S[C@@H]2[C@H](NC(=O)[C@H](C(=O)O)c3ccsc3)C(=O)N2[C@H]1C(=O)O [Ticarcillin sodium]	0.00844 (active)
CCOC(=O)/C=C(C)/C=C/C=C(C)/C=C/c1c(C)cc(OC)c(C)c1C [Etretinate]	1
O=C(O)COCCN1CCN(C(c2ccccc2)c2ccc(Cl)cc2)CC1 (stereo not given) [Cetirizine dihydrochloride]	1.01
CCN(CC)C(C)CN1c2ccccc2Sc2ccccc21 (stereo not given) [Ethopropazine hydrochloride]	0.993
Cc1scc2c1N(C(=O)CN1CCN(C)CC1)c1ccccc1NC2=O [Telenzepine dihydrochloride]	1.01
CCCCN(CCCC)CCC(O)c1cc2c(Cl)cc(Cl)cc2c2cc(C(F)(F)F)ccc12 (stereo not given) [Halofantrine hydrochloride]	1.02
CCN1CCCC1CNC(=O)c1cc(S(=O)(=O)CC)c(N)cc1OC (stereo not given) [Amisulpride]	1.01
Clc1ccc(CCC(Cn2ccnc2)Sc2c(Cl)cccc2Cl)cc1 (stereo not given) [Butoconazole nitrate]	1.01
CCn1nc(C(=O)O)c(=O)c2cc3c(cc21)OCO3 [Cinoxacin]	0.0574 (active)
CCC1(c2ccccc2)NC(=O)N(C)C1=O (stereo not given) [Mephenytoin]	1
CCCN(CCC)C(=O)C(CCC(=O)O)NC(=O)c1ccccc1 (stereo not given) [Proglumide]	1
O=C1NCC2(CCN(CCc3ccccc3)CC2)O1 [Fenspiride hydrochloride]	1
CC(c1cc2ccccc2s1)N(O)C(N)=O (stereo not given) [Zileuton]	1
c1ccc2c(c1)CCCC2C1=NCCN1 (stereo not given) [Tetrahydrozoline hydrochloride]	0.996
